# Measurements reported in the supplement of paper PMC6555819.
# What was measured:
# Test in all cases: PBM binding z-score (relative to random genomic background probes); higher = stronger binding; sequences stand for … in GC…GCGATTGACAGCGTAGAATGAAGG
# [1] = test system: RARb homodimer (NR concentration 270 nM)
# Method in brief: (§1)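 Scanned fluorescence from custom Agilent 4×180K protein-binding microarrays was regression-normalized. Binding z-scores use random background probes as reference. Ligand-free nuclear receptor dimers were incubated on the arrays for 1 h and detected with antibodies against each partner (one per run).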
# [2] = test system: RARg:RXRa (NR concentration 270 nM, RXRa partner concentration 90 nM)
# Method in brief: as §1
# [3] = test system: RARg homodimer (NR concentration 270 nM)
# Method in brief: as §1
# [4] = test system: RXRa DBDmut IVT, anti-RXR (DBD mutation: RXRa K156A/R161A, NR concentration 90 nM)
# Method in brief: as §1
# [5] = test system: RXRa homodimer (NR concentration 180 nM)
# Method in brief: as §1
# [6] = test system: THRa:RXRa (NR concentration 90 nM, RXRa partner concentration 90 nM)
# Method in brief: as §1
# [7] = test system: THRa homodimer (NR concentration 90 nM)
# Method in brief: as §1
# [8] = test system: VDR homodimer (NR concentration 270 nM)
# Method in brief: as §1
Sequence,PBM binding z-score [1],PBM binding z-score [2],PBM binding z-score [3],PBM binding z-score [4],PBM binding z-score [5],PBM binding z-score [6],PBM binding z-score [7],PBM binding z-score [8]
ATATGTAGGTTATCGAGTCATTCAGTTTGCGCAT,0.699,0.829,0.699,0.829,0.932,0.512,0.232,0.932
ATCTCTAGGTAAGATTCAGTTCAGTGAAGAACGC,0.59,0.513,0.134,0.381,0.0885,0.976,0.542,1.31
ATACCAAGGTGATGGTGAGGTCGTTGATACTAAC,1.83,1.84,0.644,0.506,1.11,3.24,2.44,2.63
GCTAGCAGGCCATTTGTGTCACTCAATGACGGGC,-0.0499,-0.217,0.011,0.131,-0.25,-0.583,-0.967,-0.895
GCGACTGGGGCACAGCAGGTTACCATAAGGTTGG,1.23,0.566,0.841,-0.647,0.331,2.47,-0.0588,-0.59
TATACAGGGTCAGAGGCCAGAGTACGAATGTCGA,3.01,4.21,4.27,1.39,4.32,2.74,0.817,2.2
AGAATGAGCTTACCAAAGATCAGGGAAACGCTTG,-0.958,-0.0102,-0.129,-0.777,0.323,-0.369,-0.963,-0.938
CGAACTAGGTCATTGACAGGACCGTGAATAGTAA,2.09,3.59,3.95,2.37,2.17,2.32,0.476,1.15
TGAATGAGGTTAGAGATCAGGGAACGTGGCGTCG,0.675,1.04,0.944,-0.0534,1.71,1.39,0.0858,-0.315
ACTATTAATTGACTTAGGGCAACCGATACGACGC,1,0.766,0.814,0.828,0.409,0.884,1.15,1.24
AGAATGAGGTTATACTTAGATCAGGGAAGAAAGT,0.8,1.56,1.14,1.87,1.87,1.96,0.882,0.999
ACAGACAGGTGATGAAGGTAACCCAGGCTATCAT,0.672,0.398,0.392,-0.925,0.473,0.892,0.124,-0.253
ATCTCTAGCTAAGACTCAGTTCAGTGAAGAACGC,0.502,0.00118,-0.132,0.313,0.0167,0.338,0.471,1.11
TGAATGAGGTTAAAGATAAGGGAACGTGGCGTCG,0.5,2.21,1.32,1.25,2.88,2.37,0.283,0.766
TCTCGGAGGACACGAAAGCTCAGAGCTCGACATC,0.352,0.462,1.19,0.558,-0.227,1.23,0.151,-0.801
CGTCCAAGATCAGAGAGGTCAGTGAATGCCGAGT,3.9,2.95,3,0.949,2.5,2.64,0.926,2.37
CAAACTAGGTCACCGGAAGATCAAAGTCCGCATG,3.35,4.78,5.35,1.93,3.67,3.63,1.81,0.906
ATACCAAGGTGATCGTGAGGTCGATGATACTAAC,1.82,2.16,1.22,0.391,1.36,3.09,1.95,1.21
CAGCCTAGGTCAGGGCTAGTATAGGAGGAACGTT,2.38,2.93,3.76,-0.422,1.49,1.82,0.321,-0.179

Sequence,PBM binding z-score [1],PBM binding z-score [2],PBM binding z-score [3],PBM binding z-score [4],PBM binding z-score [5],PBM binding z-score [6],PBM binding z-score [7],PBM binding z-score [8]
AGAACGAGGGCAATGAGTTGATAGCACGGGTGGC,0.844,0.952,1.54,1.78,0.91,0.824,-0.00899,2.26
CCTGCTAGGTCATGGTCAGCTAATCTACAGTATG,3.24,4.01,4.52,1.9,2.92,3.06,1.39,0.473
CTACCAAGGCGAACAAGGTCGTTGATTACTATTC,0.781,0.29,0.0992,0.854,0.744,2.38,0.72,1.38
AATACAGGGTCATCGTAGGCCAGATTACGCACAG,3.54,5.85,4.96,3.82,6.58,4.42,1.56,3.35
CCGGCTGGGGCAAGGTTACCATAACGCACAGCCA,1.41,1.14,1.27,-1.12,1.14,1.03,-0.0935,-0.883
TTACCAAGGTGAAGGGCGTTGATCCCTCTGTAGA,0.953,0.413,0.407,-0.371,0.755,1.49,0.536,-0.115
CCTGCTAGGTCAATGGTCAGGTAAAGCAGCTCGC,2.93,3.45,4.27,1.52,2.28,2.65,1.34,0.248
CAAACTCGGTCAAGAGGTCAAAGTCCGCTTCCCG,5.17,7.26,6.13,2.01,6.42,3.9,1.61,3.72
CGAACTAGGTCATTGAGAGGACAGTGAATAGTAA,3.22,5.93,4.96,2.07,3.22,3.42,1.08,1.56
CAAACTAGGTCACCGGAATGTCAAAGTCCGCATG,4.04,5.43,5.46,1.81,3.7,3.71,2.04,0.883
CGAACTAGGTCAAGGAGAGTGAATCTCCGCACGC,2.9,3.91,4.76,1.44,2.85,2.28,0.799,-0.00315
CCTGCAAGGTCATGGTCAGCTAATCTACAGTATG,4.17,6.01,6.24,3.84,6.36,4.04,2.86,2.64
CCTACTGGGCCATTCAGAGCTCATTGATCATATG,-0.346,-0.434,-0.184,0.0203,-0.591,-0.578,-0.449,-0.387
GCATATAGGTAATACAAGGTGAAAGTCCGATTGT,1.03,0.625,0.545,0.387,0.694,4.31,1.08,0.356
CAGCCTAGGTCAGAGCCAGTATAGGAGGAACGTT,2.13,2.87,3.5,0.588,1.5,1.76,0.271,-0.348
CGTCCAAGGTCAAAGGTCAGTGATGAGATGACGG,5.76,8.67,7.8,3.72,10.1,4.87,3.03,4.03
TAGCCTAGGTCATTGGGCCAGCATAGTACGCATC,2.94,3.88,4.34,1.49,3.01,2.76,0.613,0.817
ACCCGGAGGACAAAGGTCAGAGCTACGCCAGTGA,4.67,6.15,5.22,0.737,4.97,3.4,0.681,1.24
CGTCCAAGGTCAAGGTCAGGGAAAGAGACTCGAA,5.45,7.09,7.87,3.81,7.17,4.53,3.82,3.37

Sequence,PBM binding z-score [1],PBM binding z-score [2],PBM binding z-score [3],PBM binding z-score [4],PBM binding z-score [5],PBM binding z-score [6],PBM binding z-score [7],PBM binding z-score [8]
GCTCGGAGGACAAGGTCAGCGCTTTGTCCGTAGA,3.72,3.85,4.29,0.531,3.07,3.23,1.82,0.607
CGAACTAGGTCAGAACAGGACAGTGACGGATGAT,2,2.38,3.42,0.578,1.31,3.31,0.199,0.168
CAAACTAGGTCATAGGTCAAAGTCGAGCCAACCA,4.27,6.56,5.38,2.31,7.49,4.11,1.44,1.92
TCGAGTAAGTTAGTCGGGGCATTCAGCCAACATA,-0.375,-0.647,-0.674,0.38,-0.255,0.0972,-0.58,-0.125
ATATGTAGGTTATTGGGTCATTCAGTTTGCGCAT,3.06,3.09,2.45,1.61,2.89,2.85,2.41,3.17
TCAGACCGGTGAAGGTAACTCAGGTACGCAGTCG,0.271,0.022,-0.104,0.832,0.506,1.29,-0.0547,0.152
CCTACTGGGCCAAGATCATTGATCAGTCAAAGCA,-0.51,-0.246,-0.13,-0.666,-0.589,-0.314,-0.633,-0.179
AGAACGACGGCAATGAGTTGATAGCACGGGTGGC,-0.961,-0.245,-0.185,-0.402,0.0598,-0.626,-1.12,-0.0582
TTACCAAGGTGTGCTGAGGTCGTTGATCCAACTC,1.18,0.184,-0.154,0.555,0.725,3.24,1.77,2.39
TCTTGTAGATCAATAGACGTTAAGAAAGTGCGCT,-0.66,-0.0458,0.0391,0.88,-0.042,-0.347,-0.846,0.0604
TAGCCTAGGTCATTCAGAGGCCAGTATAGAAAGC,3.33,5.8,4.01,1.57,2.87,3.14,0.653,1.14
CCTACTGGGCCAAAAAGGACATTGATGCCGATAA,0.641,0.266,0.586,-0.359,-0.202,0.101,-0.447,0.158
TCATATAGGTAAACAGGCGAAAGTCCGTAAGTTA,0.187,0.299,-0.00353,1.36,0.859,0.323,-0.0757,0.216
ATCGAAAGGTCGAAGAGGTGAGTATACACCGTTT,2.74,4.11,4.08,0.936,4.41,2.73,-0.077,0.745
CCTGGGAGGACAACAGGAGGTCAGAGCTGCCAGA,3.72,3.71,3.6,-0.219,2.29,3.05,1.32,1.37
ATCTCTAGGTAATGTTCAGTGAAAGATCGATAGA,-0.207,0.262,0.561,0.333,0.234,0.493,0.382,0.364
ACTCGTTGGTCAGCTGAGGTCACACACAATTCGG,4.41,4.16,4.25,1.3,4.06,5.18,5.14,3.72
CCTGCTACGTCAATGGTCAGCTAAAGCAGCTCGC,0.4,-0.424,-0.342,0.29,-0.492,-0.534,-0.374,-0.434
